Assay results reported in the antibiotic and cytotoxicity screens of Wong et al. (2023).
The campaign covered roughly 39,000 compounds. About 3,300 (8.5%) were called active. Shown is part of a subset that was picked to be rich in actives.

system: HepG2; assay: cytotoxicity call (relative viability < 0.9); details: 10 µM

Compound	cytotoxicity call
Cc1noc(C)c1S(=O)(=O)Nc1cccc2c1O[C@H](CN(C)S(=O)(=O)c1c(C)noc1C)[C@H](C)CN([C@@H](C)CO)C2=O	inactive
CC(C)(C)c1ccc(NC(=O)N[C@H]2CCCc3ccccc32)cc1	active
C[C@H]1CN([C@@H](C)CO)C(=O)c2cc(NC(=O)CCN3CCOCC3)ccc2O[C@H]1CN(C)Cc1ccc(C(=O)O)cc1	inactive
COC(=O)[C@@H](NC(=O)Cn1cc(COc2ccccc2/C=C(C)/C=C/C(=O)NO)nn1)c1ccccc1	active
CCOC(=O)N[C@@H]1CC(=O)N(C2CC2)C1	inactive
Cc1ccc(S(=O)(=O)N(C)C[C@@H]2Oc3c(NS(=O)(=O)c4ccccc4)cccc3C(=O)N([C@H](C)CO)C[C@@H]2C)cc1	inactive
C[C@H](CO)N1C[C@H](C)[C@@H](CN(C)S(=O)(=O)c2cn(C)cn2)Oc2c(NC(=O)Nc3ccccc3)cccc2C1=O	inactive
COCC(=O)Nc1ccc2c(c1)C(=O)N(C)[C@@H]1CC[C@H](CC(=O)N3CCc4ccccc4C3)O[C@@H]1CO2	inactive
COc1ccc(NC(=O)Nc2cccc3c2O[C@@H](CN(C)Cc2ccc(-c4ccccc4)cc2)[C@H](C)CN([C@@H](C)CO)C3=O)cc1	inactive
Cc1ccc(S(=O)(=O)N(C)C[C@H]2Oc3ccc(NS(=O)(=O)c4cn(C)cn4)cc3CC(=O)N([C@@H](C)CO)C[C@@H]2C)cc1	inactive
C[C@@H]1CN([C@H](C)CO)C(=O)c2cc(NC(=O)NC3CCCCC3)ccc2O[C@@H](C)CCCCO[C@@H]1CN(C)C(=O)c1ccccc1	inactive
O=C(O)[C@H]1C[C@H](O)CN1Cc1ccccc1	inactive
Cc1noc(C)c1S(=O)(=O)N(C)C[C@@H]1OCCCC[C@@H](C)Oc2ccc(NC(=O)Nc3ccccc3)cc2C(=O)N([C@H](C)CO)C[C@H]1C	inactive
Cc1noc(C)c1S(=O)(=O)Nc1ccc2c(c1)C(=O)N([C@H](C)CO)C[C@H](C)[C@@H](CN(C)Cc1ccccc1)OCCCC[C@@H](C)O2	inactive
C[C@@H]1CN([C@H](C)CO)C(=O)Cc2cc(NS(=O)(=O)c3cccs3)ccc2O[C@@H]1CN(C)CC1CC1	inactive
C=CCC[C@H](Cc1ccc(F)cc1)C(=O)OC[C@@H](NC(=O)[C@H](CC=C)CC(=O)N(CCO)Cc1ccccc1)C(C)(C)C	inactive
CCS(=O)(=O)Nc1ccc2c(c1)C(=O)N(C)[C@@H]1CC[C@H](CC(=O)N[C@@H]3CCN(Cc4ccccc4)C3)O[C@H]1CO2	inactive
Cc1ccc(S(=O)(=O)Nc2ccc3c(c2)C(=O)N([C@@H](C)CO)C[C@H](C)[C@@H](CN(C)Cc2ccc(Oc4ccccc4)cc2)O3)cc1	inactive
COc1ccc([C@@H]([C@H](Cc2ccccc2)OC(C)=O)N2C[C@H]3C(=NO[C@@H]3[C@@H](OC(C)=O)c3ccccc3)[C@@H]2Cc2ccccc2)cc1	inactive
COc1nonc1NC(C)=O	inactive
CCC(=O)c1ccc(O)cc1	inactive

Compound	cytotoxicity call
C[C@H]1CN([C@@H](C)CO)C(=O)c2cc(C#Cc3ccccc3F)cnc2O[C@@H]1CN(C)S(=O)(=O)c1ccccc1F	inactive
C[C@@H]1CN([C@@H](C)CO)C(=O)Cc2cc(NC(=O)c3ccncc3)ccc2O[C@H]1CN(C)Cc1ccc(Oc2ccccc2)cc1	active
C[C@@H]1CN([C@H](C)CO)C(=O)c2cc(NC(=O)Nc3cccc4ccccc34)ccc2O[C@@H]1CN(C)S(=O)(=O)c1ccc(Cl)cc1	inactive
C[C@H](CO)N1C[C@H](C)[C@H](CN(C)C(=O)c2ccccc2)OCCCC[C@H](C)Oc2ccc(NC(=O)c3ccccc3)cc2C1=O	inactive
COc1ccc(S(=O)(=O)Nc2cccc3c2O[C@H](CN(C)S(=O)(=O)c2cccs2)[C@@H](C)CN([C@H](C)CO)C3=O)cc1	inactive
C[C@@H]1CN([C@H](C)CO)C(=O)Cc2cc(NS(=O)(=O)c3ccc(F)cc3)ccc2O[C@@H]1CN(C)Cc1ccc(-c2ccccc2)cc1	active
Cn1cncc1[C@@](N)(c1ccc(Cl)cc1)c1ccc2c(c1)c(-c1cccc(Cl)c1)cc(=O)n2C	active
OC[C@H]1O[C@@H](O)[C@@H](O)[C@@H](O)[C@@H]1O	inactive
COC(=O)c1cn(-c2cccc(N)c2)nn1	inactive
C[C@@H]1CN([C@@H](C)CO)C(=O)c2cc(NC(=O)Nc3ccc4c(c3)OCO4)ccc2O[C@@H]1CN(C)Cc1ccc(Oc2ccccc2)cc1	active
Cc1noc(C)c1NC(=O)N(C)C[C@@H]1OCCCC[C@@H](C)Oc2ccc(NC(=O)Nc3ccc(F)cc3)cc2C(=O)N([C@H](C)CO)C[C@@H]1C	inactive
C[C@@H]1CN([C@@H](C)CO)C(=O)c2cc(NC(=O)Cc3cn(C)c4ccccc34)ccc2O[C@@H]1CN(C)C(=O)Nc1cccc2ccccc12	active
COc1ccc(NC(=O)Nc2ccc3c(c2)CC(=O)N([C@@H](C)CO)C[C@@H](C)[C@@H](CN(C)Cc2ccc(Oc4ccccc4)cc2)O3)cc1	active
C[C@H](CO)N1C[C@H](C)[C@H](CN(C)S(=O)(=O)c2ccc(F)cc2)OCCCC[C@H](C)Oc2ccc(NC(=O)c3ccccc3)cc2C1=O	inactive
C[C@@H]1CN([C@@H](C)CO)C(=O)c2cc(NC(=O)Cc3ccccc3)ccc2O[C@@H](C)CCCCO[C@@H]1CN(C)C(=O)NC1CCCCC1	inactive
CN1CCN(C2=Nc3cc(Cl)ccc3Nc3ccccc32)CC1	inactive
COc1ccc(C#Cc2ccc3c(c2)[C@]2(C(=O)N3)[C@H](c3ccccc3OCCO)N3[C@H](c4ccccc4)[C@H](c4ccccc4)OC(=O)[C@H]3[C@@H]2C(=O)O)cc1	inactive
NCCN1C(=O)c2[nH]nc(-c3ccccc3)c2[C@H]1c1ccccc1	active
COc1ccc(S(=O)(=O)N[C@H]2CC[C@@H](CCNC(=O)CN3CCOCC3)O[C@@H]2CO)cc1	inactive
CO[C@H]1O[C@H](COC(=O)NCCCCCC(=O)NO)[C@H](OC(=O)Nc2ccccc2)[C@H](OC(=O)Nc2ccccc2)[C@H]1OC(=O)Nc1ccccc1	inactive
C[C@H](CO)N1C[C@H](C)[C@H](CN(C)C(=O)Nc2cccc3ccccc23)Oc2ccc(NS(=O)(=O)c3ccccc3)cc2C1=O	inactive
